DT40 TDP1 CPT = qHTS for Inhibitors of human tyrosyl-DNA phosphodiesterase 1 (TDP1): qHTS in cells in presence of CPT; chicken DT40 Tdp1-/-;hTDP1 cells + 20 nM CPT, ATP luminescence, 48 h; Potency, µM (highest dose often 46.2 µM), for inactives: at the highest dose activity change, negative = growth inhibition, usual class: inhibitors; actives 12% (n = 420,000); AID 686979, 2013; note: potency is the fitted concentration of half-maximal effect; % is set by controls: 0 for no effect and ±100 for the full control effect; nearly all actives have a fitted effect of over 55% in size
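Chicken DT40 Tdp1-/- cells complemented with human TDP1, 400 cells/well, exposed to compounds plus 20 nM camptothecin for at least 48 h at 37 C; viability read as ATP content by CellTiter-Glo luminescence.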
D3 ag = qHTS of D3 Dopamine Receptor Agonist: qHTS; D(3) dopamine receptor (Homo sapiens), P35462; D3R DiscoveRx beta-arrestin cells, luminescence, 90 min; max activation, %; actives 0.58% (n = 410,000); in the data active = max activation above about 30%; note: 0% is about no effect
Target sequence (P35462 whole entry, looked up): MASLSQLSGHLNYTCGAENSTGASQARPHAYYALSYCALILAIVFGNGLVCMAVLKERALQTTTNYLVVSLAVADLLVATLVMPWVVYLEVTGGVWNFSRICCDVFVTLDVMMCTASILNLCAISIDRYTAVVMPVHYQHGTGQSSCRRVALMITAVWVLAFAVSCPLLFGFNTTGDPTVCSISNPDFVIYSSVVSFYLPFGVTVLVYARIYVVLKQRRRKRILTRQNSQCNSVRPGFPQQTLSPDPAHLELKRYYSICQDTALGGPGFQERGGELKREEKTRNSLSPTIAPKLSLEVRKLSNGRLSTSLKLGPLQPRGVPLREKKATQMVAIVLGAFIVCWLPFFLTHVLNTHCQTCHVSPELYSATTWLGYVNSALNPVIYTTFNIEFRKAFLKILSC
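Agonist-mode cell screen: cells plated at 1500/well and incubated overnight at 37 °C, then exposed to library compounds for 90 min at 37 °C. Detection reagent was added for 30–60 min at room temperature, and luminescence was read.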
TDP1 cell noCPT = qHTS for Inhibitors of human tyrosyl-DNA phosphodiesterase 1 (TDP1): qHTS in cells in absence of CPT; DT40 Tdp1-/- hTDP1 cells, no CPT, ATP luminescence, 48 h; Potency, µM (titrated, usually from 46.2 µM), for inactives: at the highest dose activity change, negative = growth inhibition, usual class: inhibitors; actives 15% (n = 420,000); note: potency is the fitted concentration of half-maximal effect; % is set by controls: 0 for no effect and ±100 for the full control effect; nearly all actives have a fitted effect of over 55% in size
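Seeded 400 DT40-hTDP1 cells/well (vehicle DMSO, no 20 nM CPT); pinned compounds; ≥48 hr at 37 °C; CellTiter-Glo luminescence as viability measure.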
ClpP mod = qHTS Assay for Activators of ClpP; ATP-dependent Clp protease proteolytic subunit (Bacillus subtilis (strain 168)), P80244; purified B. subtilis ClpP, FRET peptide cleavage, 20 min; Potency, µM (top dose mostly 57.5 µM), for the others: at the top dose activity change, negative = active; actives 1.9% (n = 340,000); active = well fitted falling curve with a large enough effect; inconclusive = small, poorly fitted or top-dose-only effect; inactive = no such curve, though single readings can be large or run the other way; note: potency is the fitted concentration of half-maximal effect; the source files actives as falling curves though it sought activators and does not explain the sign; nearly all actives have a fitted effect of over 65% in size
Target sequence (P80244 whole entry, looked up): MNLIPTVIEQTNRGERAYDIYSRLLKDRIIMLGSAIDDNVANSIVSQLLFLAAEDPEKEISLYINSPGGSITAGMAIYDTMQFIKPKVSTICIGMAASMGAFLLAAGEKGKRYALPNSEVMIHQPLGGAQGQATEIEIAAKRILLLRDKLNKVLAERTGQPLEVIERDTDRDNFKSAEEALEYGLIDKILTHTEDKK
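Purified B. subtilis ClpP, 10 microg/mL final in Tris/HCl pH8 with KCl, BSA, glycerol and Tween-20, cleaved an Abz/nitrotyrosine-quenched decapeptide. Fluorescence (ex 320, em 430) was read at 0 and 20 min at room temperature. Delta was normalized to 5.8 microM ADEP and DMSO/no-enzyme controls.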
IL-1B inflam inh = qHTS for Inhibitors of Inflammasome Signaling: IL-1-beta AlphaLISA Primary Screen | actives 4.7% (n = 360,000) | THP-1 LPS/ATP IL-1B secretion, AlphaLISA, 16 h; stronger effect = lower value | activity change, % at 57.5 µM; in the data active = activity change below about -50%; inconclusive = mostly about -30% to -49%; note: % is set by controls: 0 for no effect and ±100 for the full control effect
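THP-1 cells pretreated 1 hr with compounds (up to 57.5 uM final), then stimulated with LPS (250 ng/mL final) plus ATP (1.25 mM final); secreted IL-1B measured by AlphaLISA after 16 hr, decreased signal indicating inhibition.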
DRD3 antagonist = qHTS of D3 Dopamine Receptor Antagonist: qHTS | max response, negative = inhibition, % | actives 2.5% (n = 360,000) | D(3) dopamine receptor (Homo sapiens), P35462 | D3R cells, DiscoveRx beta-arrestin luminescence, antagonist mode; stronger effect = lower value; in the data active = max response below about -50%; inconclusive = no clear call, values can overlap the other calls; note: % is set by controls: 0 for no effect and ±100 for the full control effect
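Cells expressing the human receptor were seeded at 1500 cells/well, incubated overnight at 37 degrees C in 5% CO2, then exposed to library compounds with dopamine controls for 90 minutes at 37 degrees C before luminescent detection.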
The depositor's hits bear a star; ? = inconclusive; . = not tested or not shown. The list is not random: actives were taken first. Their share in the collection is about 21%. Unless noted, calls come from the whole dose curve; as a rule, active = well fitted inhibition curve with a large enough effect; inconclusive = small, poorly fitted or top-dose-only effect; inactive = flat fitted curve, though single readings scatter.

SMILES	DT40 TDP1 CPT	D3 ag	TDP1 cell noCPT	ClpP mod	IL-1B inflam inh	DRD3 antagonist
O=C(COc1ccccc1)NC(=S)Nc1cccc2c(O)cccc12	?	-15	26µM*	7%	65	-28
O=c1cc(NCCc2ccccc2)c2ccccc2o1	10µM*	1	8.2µM*	.	-59*	17
CC(C)COc1ccc(C(=O)NCC2(N3CCN(C)CC3)CCCCC2)cc1	?	-20	18µM*	-4%	.	.
Cc1ccc(OCC(=O)OCc2nc3scc(-c4ccccc4)c3c(=O)[nH]2)cc1C	-2%	-1	-5%	-8%	1	5
N/C(=N\OS(=O)(=O)c1ccc(Cl)cc1)c1ccccn1	?	-3	16µM*	.	84	-2
C#CCn1cc2c(c1-c1ccccc1)c(=O)n(C)c(=O)n2C	16µM*	11	21µM*	?	17	28
COc1ccccc1C(=O)Nc1c(C(=O)Nc2cc(Cl)ccc2C)sc2nc(C)cc(C)c12	.	-5	.	-6%	.	.
O=C(NCCc1ccc2c(c1)OCCO2)c1ccccn1	?	0	?	.	-10	-7
O=[N+]([O-])c1cccc(-c2ccc(/C=N/Nc3nc(N4CCCCC4)nc(N4CCCCC4)n3)o2)c1	?	52*	?	.	-14	108
CCCC[C@@H]1CC2=C(C(=O)OC(C)(C)O2)[C@@H](c2ccc(Cl)cc2)O1	?	-2	?	2%	5	-20
CN(C)c1ccc(/C=N/NC(=S)NCc2ccco2)cc1	?	-4	18µM*	25µM*	-19	-7
Cc1ccc([N+](=O)[O-])cc1N/C=C1\CCc2ccccc2C1=O	21µM*	-1	?	-2%	7	0
O=C(Nc1ccc(N2CCCC2)c(Cl)c1)c1cccnc1	?	0	?	-4%	-30	-9
COc1ccc(-c2nc3ccccn3c2CN2CCN(c3ccccc3F)CC2)cc1	?	-1	23µM*	.	24	13
CCSc1nsc(NC(=O)Nc2ccccc2F)n1	18µM*	-1	16µM*	-2%	-93*	1
COc1ccc(NC(=O)c2ccccc2)c([N+](=O)[O-])c1	-2%	3	?	.	-8	-3
O=C(N/N=C/c1cc(Br)ccc1O)Nc1ccccc1	?	7	?	-2%	-97*	-20
Cc1nc2c3ccccc3nc(SCC(=O)c3ccc(Cl)cc3)n2n1	?	17	18µM*	-3%	2	62
COc1cc2c(cc1OC)C(c1ccccc1N)=NCC2	?	0	21µM*	-2%	-19	3
O=C(Cn1c(=O)nc(-c2ccccc2)c2ccccc21)N1CCN(c2ccc(F)cc2)CC1	17%	4	-20%	?	.	.
CC(C)CCn1cnc2c(sc3nc4c(cc32)CSC(C)(C)C4)c1=O	?	-3	16µM*	-7%	12	-2
COCCNC(=O)C1(C)CCCN(C(=O)c2ccc(F)cc2Cl)C1 (stereo unspecified)	7%	1	-4%	1%	11	17
O=C(Cc1cccs1)N(Cc1ccco1)C1(C(=O)NC2CCCCC2)CCCCC1	15µM*	-5	18µM*	0%	?	8
C#CCNC(=O)C[C@@H]1C[C@@]2(C(=O)OC)CCCCC=C2N(Cc2ccc3c(c2)OCO3)C1=O	-2%	-11	?	0%	11	7
CC(C)(C)NC(=O)Cn1nc(C(F)(F)F)c2c1CCCC2	-2%	10	-19%	.	0	-3
SMILES	DT40 TDP1 CPT	D3 ag	TDP1 cell noCPT	ClpP mod	IL-1B inflam inh	DRD3 antagonist
Cc1cc(C)cc(C(=O)N2CCCCC2)c1	-6%	-10	-12%	.	-5	-7
Cc1ccc2c(c1)c1c3n2CCN(CC(O)CNC(C)C)C3CCC1 (stereo unspecified)	?	0	?	.	-57*	24
CN1CCN(C(=O)c2ccc3c(c2)N(Cc2c(F)cccc2Cl)C(=O)c2ccccc2S3)CC1	?	-18	23µM*	-4%	.	.
Cc1cccc(C)c1NC(=O)CN(C)S(=O)(=O)c1ccc(-c2ccc(=O)[nH]n2)s1	?	-1	-2%	-2%	-7	6
O=C(/C=C/c1ccccc1)Nc1ccc(Br)cn1	2.3µM*	-13	2.3µM*	-1%	0	0
CCOC(=O)c1c(-c2ccc(OC)cc2)oc2ccc(O)cc12	-12%	3	?	-1%	6	8
S=C(N/N=C/c1cccs1)NC1CC2CCC1C2 (stereo unspecified)	-27%	13	?	.	.	3
CC(N=C1NS(=O)(=O)c2ccccc21)C(=O)NCc1ccncc1 (stereo unspecified)	9%	-13	-23%	.	16	-17
C[C@H](c1ccccc1)N1C[C@@H](COCc2ccccc2)Oc2cc(N3CC[C@H](N(C)C)C3)ccc2S1(=O)=O	?	-5	16µM*	-9%	14	-12
CCOc1ccc2nc(N3CCCC(C(=O)NCCCN4CCOCC4)C3)sc2c1 (stereo unspecified)	?	-9	?	0%	-27	-26
O=C(Nc1cccc(Cl)c1N1CCOCC1)c1cccs1	?	0	-22%	-1%	-2	-10
Cc1c(C(=O)NCc2ccccc2C(F)(F)F)sc(=O)n1Cc1ccc2ccccc2c1	?	6	?	-1%	-30	5
CCOC(=O)Nc1nnc(-c2ccc(OC)cc2)s1	-11%	-2	-2%	13µM*	-14	-3
